Data: PubChem BioAssay (NCI)
About 83,000 compounds went through this panel and 20% of them were active in at least one assay; those are over-represented in the sample as a whole.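 In brief: 96-well plates, 48 h treatment, single concentration, percent growth endpoint.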 Activity calls are given as the source filed them. How the source made its calls: active means growth percent below 10; inactive means the rest.

How the values were obtained:
Experiment in all cases: NCI-60 one-dose screen, 48 h (100 = growth as untreated, 0 = no growth, -100 = all killed)
Details in all cases: 10 µM unless noted
[1] = system: NCI-H23 lung
[2] = system: NCI-H226 lung
[3] = system: NCI-H322M lung
[4] = system: HOP-62 NSCLC
[5] = system: NCI-H460 lung
[6] = system: HOP-92 NSCLC
[7] = system: NCI-H522 lung
[8] = system: A549/ATCC NSCLC
[9] = system: 786-0 renal
[10] = system: COLO 205 colon

Measured: growth

O=C([C@H]1C[C@H]1c1ccc(S(F)(F)(F)(F)F)cc1)N1CCN(c2cc(Cl)ccc2C(F)(F)F)CC1
inactive: [1] 91.2% | [2] 75.7% | [3] 90.1% | [4] 102% | [5] 95.6% | [6] 88.3% | [7] 70.7% | [8] 81.5% | [9] 89.3% | [10] 101%

Nc1n[nH]c2cccc(C#Cc3cccc(NC(=O)c4ccc(N5CCOCC5)c(C(F)(F)F)c4)c3)c12
active: [2] -0.121% | [6] -47.1% | [7] 9.42% | [9] -39.4% | [10] -18.2%
inactive: [1] 13.5% | [3] 10.4% | [4] 16.8% | [5] 18.7% | [8] 13%

Cn1cc(-c2nc3c(F)cc4[nH]ncc4c3c3c2CCCC3)c(C(F)F)n1
inactive: [1] 66.9% | [2] 62.2% | [3] 66.2% | [4] 57.3% | [5] 62.3% | [7] 26.9% | [8] 58.1% | [9] 63.9% | [10] 89.4%
active: [6] 8.14%

COC(=O)c1[nH]nc(OC)c1C1(C(C#N)c2nc3ccccc3s2)CCCc2ccccc21 (stereo not given)
inactive: [1] 97.5% | [2] 84.9% | [3] 99.6% | [4] 85% | [5] 99% | [6] 72.9% | [7] 98.4% | [8] 96.2% | [9] 101% | [10] 103%

O=C1CCc2c(sc3[nH]c(=S)n(Cc4ccc(Cl)cc4)c(=O)c23)C1
active: [1] -12.9% | [2] -8.6% | [4] -11.5% | [5] 5.05% | [6] -44.2% | [7] -18.6% | [8] 5.35% | [10] -67.5%
inactive: [3] 11.4% | [9] 21%

COc1ccc(/C=N/NC(=O)CN2CCN(c3cc4c(cc3F)c(=O)c(C(=O)O)cn4C3CC3)CC2)cc1O
inactive: [1] 103% | [2] 112% | [3] 102% | [4] 98.9% | [5] 105% | [6] 91.8% | [7] 80.8% | [8] 99.5% | [9] 101% | [10] 112%

O=C(/C=C/C12c3ccccc3C(c3ccccc31)C1C(=O)NC(=O)C12)c1ccncc1 (stereo not given)
active: [4] 4.78%
inactive: [1] 23.2% | [2] 78.9% | [3] 35.6% | [5] 24.9% | [6] 23.6% | [7] 28.5% | [8] 86.1% | [9] 20.6% | [10] 78.2%

Cc1ccccc1SSc1ccccc1C
inactive: [1] 83.4% | [2] 95.6% | [3] 98.2% | [4] 96% | [5] 37.4% | [6] 81.2% | [7] 60.8% | [8] 98.8% | [9] 105% | [10] 91.4%

Cc1nn(-c2nc(-c3cc4ccccc4oc3=O)cs2)c(C)c1N=Nc1ccccc1
inactive: [1] 98% | [2] 105% | [3] 97.3% | [4] 102% | [5] 108% | [6] 79.9% | [7] 97.8% | [8] 114% | [9] 104% | [10] 114%

Fc1ccccc1-c1cnn2cc(-c3ccccc3)cnc12
inactive: [1] 95.5% | [2] 94.3% | [3] 95.5% | [4] 103% | [5] 98.2% | [6] 100% | [7] 97.7% | [8] 94.2% | [9] 97.2% | [10] 118%

CC1(C)C(N)=Nc2cc(OCCCCN3Cc4ccccc4C3)c(OCC3CC3)cc21
active: [10] -62.7%
inactive: [1] 80.3% | [2] 79.6% | [3] 79.9% | [4] 85.6% | [5] 75.2% | [6] 103% | [7] 64.2% | [8] 79.5% | [9] 64.8%

COC(=O)/C=C1/SC(N2N=C(c3cccs3)CC2c2ccc(F)cc2)=NC1=O (stereo not given)
inactive: [1] 82.2% | [2] 84% | [3] 93% | [4] 85.2% | [5] 24.4% | [6] 77.1% | [7] 24.3% | [8] 90.7% | [9] 85.3% | [10] 21.8%
